For 96 compounds, fluorescence intensity results are on record in PubChem BioAssay AID624483 (NMMLSC, 2012).

Hit rate of the full screen: of about 360,000 compounds, about 11,000 (3.1%) were called active. Roughly 2% stayed inconclusive and do not appear here. Many of the other results were omitted from the sample, so actives are more common in it than they were. Unmarked numbers belong to inactive results. Cut-off read from the data, not from the text of the source: active = fluorescence intensity above about 16000; inconclusive = no clear call, values can overlap the other calls; inactive = below that.

The nature of this assay: compound fluorescence in toxin protease inhibitor counterscreen, primary screen, artefact control for toxin protease inhibitor project, biochemical, multiplex microsphere, HTS (AID 624483). The settings on record: compound autofluorescence counterscreen, microsphere flow cytometry; active compounds read high. In general terms: Counterscreens check selectivity or assay interference.
Turning to `CCOc1ccc(-n2c(O)c(/C=N/Nc3nc(C)cc(C)n3)c3ccccc3c2=O)cc1`, the fluorescence intensity is 4560. Consider `COc1ccccc1C1CC(=O)n2c(nc(-c3ccccc3)c2-c2ccccc2)S1` (stereo unspecified), for which the fluorescence intensity was 1950. In the case of `Nc1ncnc2c1ncn2[C@@H]1O[C@H](C(=O)N2CCSC2)[C@@H](O)[C@H]1O`, the fluorescence intensity is 5590.

Turning to `CC(=O)Nc1cccc(-c2ccnc3c2CC(C)(C(=O)NCc2ccccc2)O3)c1` (stereo unspecified), the fluorescence intensity is 3920. Regarding `COc1ccc(C(=O)Cn2nnc(-c3ccc(N4CCOCC4)cc3)n2)cc1OC`, the fluorescence intensity was 24200 (active).

Turning to `CC(=O)Nc1ccc(S(=O)(=O)NCCc2ccccc2)cc1`, the fluorescence intensity is 11200.

Take `Cc1occc1C(=O)NNC(=S)NCC(C)C`: the fluorescence intensity was 16400 (active). For the compound `CCc1nc2c(OCCOc3ccccc3)cccn2c1N(C)C(=O)c1ccc(OC)cc1`, the fluorescence intensity was 3960. Next, `O=[N+]([O-])c1ccc(C=Nc2ccc(Cl)cc2Cl)s1`: 22300 (active); `Cc1cccc(-c2cnc(C(O)c3cc(C)cc(C)c3)[nH]2)c1` (stereo unspecified): 3860. The result for `Cc1ccc(N2C(=O)C3C(c4ccccc4)(C2=O)C3(c2ccccc2)c2ccccc2)cc1` (stereo unspecified) reads 22200 (active); that for `CCOC(=O)N1CCN(C(c2ccnc3ccccc23)c2nnnn2-c2c(C)cccc2C)CC1` (stereo unspecified), 5760; that for `Cc1cccc(CNC(=O)c2sc(=O)n(Cc3ccccc3C)c2C)c1`, 4210. On to `CC(=O)c1c(N2CCOCC2)nc(=S)n(Cc2ccccc2)c1C`, for which the fluorescence intensity is 2990.

`Cc1nc(CC(=O)NNS(=O)(=O)c2ccc(F)c(Cl)c2)cs1`: the fluorescence intensity was 2630. For the compound `COC(=O)c1ccc(C(=O)OC)c(NC(=S)N2CCCCC2)c1`, the fluorescence intensity is 5240. The result for `O=C(CSc1nc2ccccc2o1)N1CCN(c2ccccc2)CC1` reads 2560. `CCc1nc2c(OCc3ccc(F)c(F)c3)cccn2c1N(C)C(=O)c1ccco1`: the fluorescence intensity is 3900.

As to `COc1ccccc1N1CCN(Cc2cc(OC)c3c(c2)OCO3)CC1`, the fluorescence intensity was 3350.

Regarding `Cc1onc(-c2ccccc2)c1C(=O)N1CCN(S(=O)(=O)c2ccccc2C(F)(F)F)CC1`, the fluorescence intensity is 3570.

As for `O=C(Nc1ccc2sc3ccccc3c(=O)c2c1)c1ccccc1Cl`, the fluorescence intensity was 2540. As to `Cn1c(Nc2ccc(F)cc2)nc2cc(-c3ccsc3)sc2c1=O`, the fluorescence intensity is 3640. The result for `CC(=O)Nc1cccc(-c2ccnc3c2CC(C)(C(=O)NCc2ccco2)O3)c1` (stereo unspecified) reads 3800. The result for `COc1ccc2ccccc2c1CNc1nnnn1C` reads 4610; that for `NC(Cc1ccccc1)c1csc(Nc2cc(Oc3ccccc3)ncn2)n1` (stereo unspecified), 3760; that for `CC(=O)N1CCN(c2cccc(C)c2C)CC1`, 20800 (active). The result for `CN(CC(=O)Nc1c(Cl)cccc1Cl)C(=O)CNC(=O)C1CCCCC1` reads 4800; that for `Cc1ccc(NC(=O)CNCc2ccccn2)cc1S(=O)(=O)N(C)C`, 4460.

On to `CCn1c(=O)cc(SCC(=O)NCCC2=CCCCC2)c2ccccc21`, for which the fluorescence intensity is 2540. The result for `Cc1cc(OC(C)C(=O)NC2CC(C)(C)NC(C)(C)C2)c2c(C)cc(=O)oc2c1` (stereo unspecified) reads 6440; that for `CCN(CC(=O)Nc1c(F)cccc1F)C(=O)c1cnc(C)cn1`, 4920; that for `O=C(COc1ccc2c3c(c(=O)oc2c1)CCC3)NC1CCCCC1`, 9280.

For the compound `COc1ccc(NC(=O)CSc2nc3ccccc3c(=O)n2C)cc1`, the fluorescence intensity was 3680. On to `COc1ccc(-n2nnnc2SCc2nc(N)nc(N3CCOCC3)n2)cc1`, for which the fluorescence intensity is 2520. Next, `CCn1c(CSc2nncn2-c2ccc(OC)cc2)nc2cc(S(=O)(=O)N(C)C)ccc21`: 20000 (active).

In the case of `CCOc1ccc(/C=C(/C#N)c2nnc(N3CCOCC3)n2-c2ccccc2)cc1OC`, the fluorescence intensity is 3950. `O=C(CCC(=O)OCc1ccc(Cl)cc1)Nc1ccccc1`: the fluorescence intensity was 2700. Next, `CCCOc1ccc(F)cc1-c1cc(C(=O)NCc2ccc(F)cc2)[nH]n1`: 3970; `CCCCNC(=O)C[C@@H]1C[C@@]2(C(=O)OCC)CCC=C2N(Cc2cccc3ccccc23)C1=O`: 5990; `CSc1ccccc1C(=O)Nc1cccc(C(C)=O)c1`: 26700 (active). The result for `O=S(=O)(NC1CC1)c1ccc2c3c(cccc13)CC2` reads 4730; that for `COc1ccc(OC)c(NC(=O)c2cc(-c3cc(F)ccc3OCC3CCCO3)n[nH]2)c1` (stereo unspecified), 3690. Regarding `N#Cc1c(N)nc2c(c1N)CC(C(F)(F)F)O2` (stereo unspecified), the fluorescence intensity is 4380. For `O=C1CCCN1CCCNc1ncnc2c1[nH]c1ccccc12`, the fluorescence intensity was 23000 (active). As to `CCc1ccc(-c2nnn(Cc3nc4ccccc4s3)n2)cc1`, the fluorescence intensity was 22800 (active). Next, `CCN(c1ccccc1)S(=O)(=O)c1cc(C(=O)NCc2ccccn2)ccc1C`: 6330. The result for `OC[C@@H]1CN(Cc2cccs2)C[C@H](n2cnc3c(NC4CCCC4)ncnc32)O1` reads 4050. Consider `COc1ccc(-c2ccc(C(=O)NCCN3CCOCC3)c3occc23)c(C)c1`, for which the fluorescence intensity is 3620. As to `CCc1nc2ccc(C(=O)Nc3cc(-c4ccccc4)ccc3OC)cn2c1N(CC)CC(=O)N(C)C`, the fluorescence intensity was 3600. Regarding `COc1ccc(OC(C)C(=O)Nc2cccnc2)cc1` (stereo unspecified), the fluorescence intensity was 23000 (active).

`CCN(CC)c1ccc(NC(=O)CN2C(=O)NC3(CCc4ccccc43)C2=O)cc1` (stereo unspecified): the fluorescence intensity is 8580.

On to `OCc1nc(CO)n(Cc2ccccc2)n1`, for which the fluorescence intensity was 20000 (active). The result for `O=S(=O)(NCc1cccnc1)c1ccc(Cl)nc1` reads 2520. The result for `COc1ccc(C)c(Cn2c(-c3nonc3N)nc3ccccc32)c1` reads 8560; that for `CC(=O)NC(C)(C)C1CC=C(C)/C(=N\O)C1` (stereo unspecified), 17100 (active).

In the case of `COc1ccc(CNC(=O)C2CC(c3ccc(C(F)(F)F)cc3)=NO2)cc1` (stereo unspecified), the fluorescence intensity is 4040. Take `CCc1nc2ccccc2c(C(=O)NCc2ccc(OC)cc2)c1C`: the fluorescence intensity is 4980.

Take `Cc1cc(OCC(=O)N(C)c2c(N)n(Cc3ccccc3)c(=O)[nH]c2=O)c(C(C)C)cc1Cl`: the fluorescence intensity is 5120. Next, `O=C1CCCC2=C1C(c1cccs1)n1nc(SCc3ccccc3)nc1N2` (stereo unspecified): 23700 (active). The result for `O=C1C(Sc2cccc(F)c2)=C[C@@]2(O)CC[C@@H](O)[C@]1(Sc1cccc(F)c1)[C@H]2O` reads 5520; that for `O=C(CSc1nc2ccccc2o1)N1c2ccccc2Sc2ccc(Cl)cc21`, 22300 (active); that for `CN1C[C@@H](CO)O[C@@H](n2cnc3c(N4CCN(CCO)CC4)ncnc32)C1`, 3470. For `CCCCc1cc(=O)oc2cc(C)cc(OCc3nn[nH]n3)c12`, the fluorescence intensity is 2630. Consider `COCCNC(=O)C(c1ccc(C)cc1)N(C(=O)CCC(=O)Nc1ccccn1)c1cccc(C)c1` (stereo unspecified), for which the fluorescence intensity was 4510. The result for `CS(=O)(=O)N(CC(=O)N1CCN(c2cccc(Cl)c2)CC1)c1ccccc1` reads 9910; that for `Cc1cc(C)cc(-c2nnc(SCC(=O)NC3CC3)o2)c1`, 8900. The result for `COc1ccc(C2=NO[C@@H]3C(=O)N(Cc4ccccc4)C(=O)[C@H]23)cc1OC` reads 8330; that for `Cc1cccc(N2CCN(c3ccc(C(N)=O)cc3[N+](=O)[O-])CC2)c1C`, 4080. The result for `CC(C)OC(=O)CN1C(=O)C(=O)c2ccccc21` reads 22400 (active); that for `COc1ccc(NC(=O)C2Cc3c(-c4ccc(Cl)cc4)ccnc3O2)cc1` (stereo unspecified), 3760; that for `Cc1occc1C(=O)NC1CCCN(Cc2ccc(CC(C)C)cc2)C1` (stereo unspecified), 7560. Consider `CN(C)C(=O)c1cccc(-c2cnc3c(NC=O)cc(-c4ccc(F)cc4)cn23)c1`, for which the fluorescence intensity was 3680. On to `Cc1ccc(N(CC(=O)Nc2cccc(N(C)S(C)(=O)=O)c2)S(C)(=O)=O)cc1`, for which the fluorescence intensity was 24500 (active). As to `Cc1cc2nc(-c3ccc(Cl)cc3)c(Cc3cccc(F)c3)n2c(C)c1Br`, the fluorescence intensity is 6020. For `Cn1c(=O)c2c(nc(N/N=C/c3cccs3)n2Cc2ccc(Br)cc2)n(C)c1=O`, the fluorescence intensity was 2410. Turning to `Cc1ccc(S(=O)(=O)NCC(=O)N2CCOCCOCCOCCOCC2)cc1`, the fluorescence intensity is 3170. The result for `CC(C)C[C@H]1CN([C@@H](Cc2ccccc2)CN2CCC[C@@H]2CN2C(=O)C(=O)NC[C@@H]2Cc2ccc(O)cc2)C(=O)C(=O)N1CCc1ccccc1` reads 5350. For `COC(=O)c1ccc(Oc2nc(NC(C)C)nc(SC)n2)cc1`, the fluorescence intensity was 2470. Next, `CS(=O)(=O)Nc1cccc(C2=NN(S(=O)(=O)c3ccccc3)C(c3cccs3)C2)c1` (stereo unspecified): 8170. Consider `C=CCn1c(COc2ccccc2F)nnc1SCC(=O)N1CC(=O)Nc2ccccc21`, for which the fluorescence intensity was 19900 (active). On to `COC(=O)c1sccc1NS(=O)(=O)c1ccc(F)cc1F`, for which the fluorescence intensity is 3170.

Turning to `Nc1scc[n+]1Cc1cccc2cccnc12`, the fluorescence intensity is 3430.

Regarding `CC1(C)C2CCC1(CS(=O)(=O)NCCc1c[nH]c3ccccc13)C(=O)C2` (stereo unspecified), the fluorescence intensity was 3440.

On to `Cc1cc(C)cc(Oc2nc3c(C)cccn3c(=O)c2/C=C(\C#N)C(=O)NC2CCS(=O)(=O)C2)c1` (stereo unspecified), for which the fluorescence intensity was 2120.

Consider `CCn1c2ccccc2c2cc(NC(=S)N3CCOCC3)ccc21`, for which the fluorescence intensity is 2580. Turning to `COC(=O)c1ccc2c(c1)S(=O)(=O)NC2C` (stereo unspecified), the fluorescence intensity was 5730. The result for `O=C(c1ccc(C(F)(F)F)cc1)N1CCC(=O)N([C@H](COCc2ccccc2)Cc2ccccc2)CC1` reads 5850; that for `Cc1cccc(NC(=O)c2ccc3nsnc3c2)c1C`, 2560; that for `Cc1ccc(-c2ccnc3nc(Sc4ncc(C(F)(F)F)cc4Cl)nn23)cc1`, 23100 (active).

In the case of `COc1ncnc2c1ncn2CCCNCCN1CCOCC1`, the fluorescence intensity is 3370. Take `CCCS(=O)(=O)NC(=O)C1(C)CCCN(C(=O)c2cccs2)C1` (stereo unspecified): the fluorescence intensity is 3930. Next, `Cc1ccc(-c2cnc(C(O)c3cc(Cl)cc(Cl)c3)[nH]2)cc1` (stereo unspecified): 2960; `OC[C@@H]1CN(Cc2ccc(-c3ccccc3)cc2)C[C@H](n2cnc3c(NC4CCCC4)ncnc32)O1`: 3740.

As to `CC(OC(=O)CN1C(=O)C2CCCCC2C1=O)C(=O)Nc1ncc(Cl)cc1Cl` (stereo unspecified), the fluorescence intensity is 23500 (active).

Take `O=c1c2ccccc2nc(CBr)n1-c1ccc(Cl)cc1`: the fluorescence intensity was 3850.

Take `Cc1cccc(C)c1NC(=O)CN1CCN(c2ccc(F)cc2)CC1`: the fluorescence intensity was 5760.
